From PubChem BioAssay
In the library only some 1.8% were active in any assay of this set; here they are far more common.
NRP1-CendR mod – modulators of CendR peptide binding to NRP-1, primary screen, biochemical, fluorescence polarization, uHTS; Neuropilin-1 (Homo sapiens), O14786; FAM-RPARPAR peptide binding to NRP-1; inhibition, % at 25 µM; 0.85% of 360,000 active;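 active = inhibition or corrected inhibition above about 18%, plus a signal ratio from 0.5 to 1.5, limit read from the data, passing the limit was not always enough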
Target sequence (O14786 whole entry, looked up): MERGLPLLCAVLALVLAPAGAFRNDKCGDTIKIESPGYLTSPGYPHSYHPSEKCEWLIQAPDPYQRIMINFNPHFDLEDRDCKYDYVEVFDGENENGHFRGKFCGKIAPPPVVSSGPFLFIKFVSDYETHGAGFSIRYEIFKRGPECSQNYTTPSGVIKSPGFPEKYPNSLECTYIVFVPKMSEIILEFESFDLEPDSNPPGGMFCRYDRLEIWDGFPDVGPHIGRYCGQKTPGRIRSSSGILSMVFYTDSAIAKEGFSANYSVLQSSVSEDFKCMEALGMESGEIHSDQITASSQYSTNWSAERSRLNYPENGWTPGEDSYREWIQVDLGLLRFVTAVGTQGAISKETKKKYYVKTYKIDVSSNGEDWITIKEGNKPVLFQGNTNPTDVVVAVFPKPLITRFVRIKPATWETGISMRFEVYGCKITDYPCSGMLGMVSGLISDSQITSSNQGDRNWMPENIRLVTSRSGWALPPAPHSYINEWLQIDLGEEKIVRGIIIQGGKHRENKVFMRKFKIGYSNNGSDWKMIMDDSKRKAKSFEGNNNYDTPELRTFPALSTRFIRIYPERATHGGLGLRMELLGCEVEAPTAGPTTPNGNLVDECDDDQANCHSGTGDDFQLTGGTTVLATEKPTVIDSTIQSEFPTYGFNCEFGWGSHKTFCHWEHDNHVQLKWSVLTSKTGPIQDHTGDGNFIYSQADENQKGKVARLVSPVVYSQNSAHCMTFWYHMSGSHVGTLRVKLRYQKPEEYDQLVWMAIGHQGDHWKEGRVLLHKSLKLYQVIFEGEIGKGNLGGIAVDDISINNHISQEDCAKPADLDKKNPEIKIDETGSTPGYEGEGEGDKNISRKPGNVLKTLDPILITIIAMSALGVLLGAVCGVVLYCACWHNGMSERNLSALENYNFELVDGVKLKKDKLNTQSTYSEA
ARNT-TACC3 inh – disruptors of ARNT/TACC3 protein interaction, primary screen, biochemical, AlphaScreen, single concentration; inhibition, % at 9.99 µM; Transforming acidic coiled-coil-containing protein 3 (Homo sapiens), Q9Y6A5; AlphaScreen His-ARNT PAS-B/GST-TACC3 binding, luminescence; TACC3 fragment carries E629A point mutation; 0.66% of 390,000 active;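 active = mean inhibition of replicates at least 50% and at least half of replicates each reaching 50%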;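 also: 0% = complete ARNT plus TACC3 wells and 100% = ARNT alone without TACC3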
GSIS activator – GLuc luminescence reporter in INS-1E cells, primary screen for activators of glucose-dependent secretion of insulin; INS-1E GLuc reporter insulin secretion, 2-3 h; activation, % at 16.6 µM; AID 743287, 2014; 0.61% of 370,000 active;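 active = lowest replicate activation of at least 40%, so every replicate reaches that level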;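 also: 0% = median of neutral control wells and 100% = median of IBMX positive control wells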
hiPSC survival – enhancers of single-cell hiPSC survival, primary screen, ATPlite luminescence; 100% = ROCK inhibitor wells, 0% = DMSO; survival enhancement, % at 20 µM; 0.044% of 360,000 active; AID 602274, 2012; in the data active = survival enhancement above about 18%;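 also: cells exposed to compounds for 16 hours before the ATP read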
ABCB6 inh MLPCN – ABCB6 transporter inhibitors, primary screen, K562-ABCB6 cells, flow cytometry, MLPCN library | fluorescence ratio to DMSO, % at 10 µM | ATP-binding cassette sub-family B member 6 (Homo sapiens), Q9NP58 | 0.19% of 360,000 active | K562-ABCB6 porphyrin accumulation, 1 h; active compounds read low | AID 602162, 2011;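 active = fluorescence ratio to DMSO below 75%, the collection mean minus 3 SD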;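 also: signal is porphyrin accumulated inside mitochondria; 100% equals median channel fluorescence of DMSO control wells; lower ratio means ABCB6 inhibition with less porphyrin fluorescence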
Active calls of the source: *; · = no result given.

SMILES	NRP1-CendR mod	ARNT-TACC3 inh	GSIS activator	hiPSC survival	ABCB6 inh MLPCN
N#Cc1cccc(Oc2ccc(-c3cnc4ccccc4n3)cc2)c1C#N	-11	-4	87*	0	88
Cc1c(C(=O)NCc2cccnc2)sc2ncn(CC(=O)N3CCCCC3C)c(=O)c12 (centres undefined)	-1	·	·	0	100
CCOc1ccc(C(=O)NCC(=O)Nc2cc(C)ccn2)cc1OCC	8	3	44*	2	94
COc1ccc(CN(C)C[C@@H]2OCCCC[C@H](C)Oc3ccc(NC(=O)c4ccncc4)cc3C(=O)N([C@@H](C)CO)C[C@H]2C)cc1	·	·	9	·	·
COc1ccc(Cl)cc1Cn1c(C)c(C(=O)NCc2cccc(C(F)(F)F)c2)sc1=O	27*	·	-24	3	100
N#Cc1cccc(-c2ccc([C@@H]3[C@@H](CO)N4CCCCN(C(=O)Nc5ccccc5)C[C@@H]34)cc2)c1	·	5	-11	·	·
COc1ccc(C(=O)Nc2ccccc2C(=O)Nc2ccncc2)cc1	0	-15	45*	0	98
COC(=O)CCCC1=CC2=C(c3ccccc3)C(=O)C(C)(OC(=O)C3CCCC3)C(=O)C2=CN1C1CCCCC1 (centres undefined)	1	5	-6	1	102
CCOC(=O)C1=C(C)NC(C)=C(C(=O)OCC)C1c1cn(-c2ccccc2)nc1-c1ccco1	-8	62*	·	2	98
CC(OC(=O)C1=COCCO1)C(=O)Nc1cc(S(=O)(=O)N2CCCCC2)ccc1Cl (centres undefined)	23*	0	10	-1	105
Cc1ccc2oc(=O)c(/C=C(\O)c3cccs3)nc2c1	130	-1	·	-1	107
Cc1ccccc1Cc1c(C)nc2c(C(=O)N3CCN(Cc4ccc5c(c4)OCO5)CC3)cnn2c1C	-3	-19	·	2	90
COc1ccc2c3c([nH]c2c1)[C@H](CO)N(C(=O)c1cccc(F)c1)CC31CN(C(C)=O)C1	·	·	13	·	·
CCNC(=O)C[C@H]1C=C[C@@H](NC(=O)C2CCOCC2)[C@@H](CO)O1	·	·	0	·	·
Cc1cccc(NC(=O)Nc2ccccn2)c1C	-1	16	5	0	86
O=C(O)CSc1cc(NS(=O)(=O)c2ccc(Cl)cc2)c2ccccc2c1O	-7	48*	-50	3	102
O=C(c1ccc2c(c1)OCO2)N1CCN(S(=O)(=O)c2ccccc2)CC1	7	1	46*	1	96
COc1ccc(C(=O)/C(C#N)=N/Nc2ccc([N+](=O)[O-])cc2)cc1	-29	-5	-10	0	101
O=C(N[C@H]1CC[C@H](CCn2cc(C3(O)CCCC3)nn2)O[C@@H]1CO)C1CCOCC1	·	-2	-2	·	·
C[C@H](CO)N1C[C@H](C)[C@H](CN(C)S(=O)(=O)c2ccc(F)cc2)Oc2ccc(NS(=O)(=O)c3ccccc3)cc2C1=O	·	·	-9	·	·
Nc1ccc(Br)c2cccnc12	12	49*	·	0	110
CCC(=O)N1CCCc2cc(S(=O)(=O)CCC(=O)Nc3ccccc3C)ccc21	28*	-3	-3	2	95
COc1cccc(/C=N/NC(=O)C[n+]2ccccc2)c1O	10	67*	15	-2	100
Nc1nc(-c2ccccc2)cn1N	-12	48*	·	1	99
Cc1c(NC(=O)c2cc3c(=O)n4ccccc4nc3s2)c(=O)n(-c2ccccc2)n1C	1	6	7	0	93
CC(=O)N1CCN(c2nc(-c3cccs3)nc3ccccc23)CC1	0	3	41*	0	93
O=C1C=CC(=O)c2c(O)c(CO)c(CO)c(O)c21	59*	12*	·	-2	104
